# Values joined by “and” are separate entries in the source; they are usually repeats but may differ in a detail not shown here. Equal values may be shown once. Active and inactive are the calls of the source.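 Rule for the calls, unless noted: active = inhibition at or above 50% relative to wild type and mutant plate controls; inactive = inhibition below 50%.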
# Assays:
# [1] = inhibitors of TNFa-induced NFkB p65 translocation, primary screen, imaging, HUVEC, MLSMR starter and 10KST1 sets (AID 438;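 active = inhibition above 20% together with a positive visual image hit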;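 note: compound added about 3h40 before a 20 min TNFalpha stimulation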;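 for inhibition: signal is the nuclear over cytoplasmic p65 intensity ratio per well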); settings: HUVEC TNFa-induced p65 nuclear translocation; cell count: measured here: nuclei count (cytotoxicity indicator), at 2.08 µM; inhibition: at 2 µM, stronger effect = higher value, 0% TNFa-plus-vehicle, 100% no-TNFa wells
# [2] = reduction of polyQ htt aggregates in cells – imaging, exon1htt(103Q)mCFP cells, high-content imaging, primary screen (AID 483;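 active = visual image review flags a hit and inhibition of aggregation exceeds 20%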;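 note: compound exposure lasted 3 days before fixation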;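 for nuclei count: percent of the per-plate median nuclei count of sample wells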); settings: exon1htt(103Q)mCFP cell line, aggregate imaging, at 2 µM; inhibition of aggregation: stronger effect = higher value; nuclei count: measured here: cell count, toxicity
# [3] = endothelial E-selectin expression blockers – imaging, HUVEC, immunofluorescence, MLSMR starter and 10KST1 sets, primary screen (AID 487;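 active = visually confirmed hit in the image check and inhibition above 20%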;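 for inhibition: signal is fraction of cell area covered by stained E-selectin grains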;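 for nuclei count: 100% = median nuclei count of all wells on the same plate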); settings: HUVEC TNFalpha-induced E-selectin immunofluorescence imaging, at 2 µM; inhibition: stronger effect = higher value; nuclei count: measured here: cell number, toxicity
# [4] = Primary imaging screen for DUSP6 inhibitors that restore phospho-Erk in transfected HeLa cells, chemical complementation (AID 609;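 active = compounds giving at least 50% inhibition in the cell-based MKP-3 phosphatase rescue imaging test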;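 for inhibition: phospho-Erk level distribution per well compared with pooled transfected vehicle control wells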); settings: HeLa MKP-3 transfected, phospho-Erk imaging KS statistic, at 10 µM, cells stimulated with TPA for 15 min
# [5] = target: Dual specificity protein phosphatase 6 (Homo sapiens) (UniProt Q16828); assay: as above; settings: HeLa MKP-3 transfected, phospho-Erk imaging KS statistic; at 10 µM; stronger effect = higher value; cells stimulated with TPA for 15 min
# [6] = target: Voltage-gated potassium channel subunit beta-2 (Rattus norvegicus) (UniProt P62483); assay: inhibitors of rat Kvbeta2 reductase activity – biochemical, NADPH fluorescence, primary screen (AID 622;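 active = fluorescence slope higher than the sample average by over 3 SD, cut at about -0.22 in these data, passing the limit was not always enough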;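 note: slope of raw intensity against log time taken from 70 to 1610 s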); settings: recombinant KvBeta, 4-cyanobenzaldehyde reduction, at 10 µM, stronger effect = higher value
# [7] = target: Voltage-gated potassium channel subunit beta-2 (Rattus norvegicus) (UniProt P62483); assay: enhancers of rat Kvbeta2 NADPH turnover – biochemical, NADPH fluorescence, primary screen (AID 623;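 active = NADPH fluorescence slope more negative than the mean of all samples by about 3 SD, 99.7% confidence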;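 note: fluorescence intensity change per second fitted from 20 to 320 s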); settings: Recombinant KvBeta, NADPH fluorescence decrease slope, 10 min; at 10 µM; stronger effect = lower value
# [8] = target: Alpha-2C adrenergic receptor (Homo sapiens) (UniProt P18825); assay: compounds altering alpha2C-coupled GIRK flux – cell-based, HEK293 alpha2C/GIRK1/2, thallium flux, primary screen (AID 624;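 active = fluorescence slope after compound addition differing from the mean of all screened samples at 99.7% confidence, in either direction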;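 note: slope of fluorescence ratio to pre-addition baseline per second over 15 to 24 s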); settings: thallium flux BTC fluorescence, at 10 µM, actives lie on both sides
# [9] = inhibitors of larval lipid processing in zebrafish, primary screen, whole organism, PED6 fluorescence, gall bladder and intestine (AID 686;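 active = a full or partial loss of lipid-probe fluorescence in the fish gall bladder, intestine or both, judged by eye; inactive = no fluorescence loss, or compound toxic to the fish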;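 note: larvae 5 to 7 days old with five fish per well; signal comes from phospholipase A2 cleavage of quenched PED6 carried via bile; overnight exposure to compound and PED6 before scoring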); settings: Zebrafish larvae PED6 lipid processing, fluorescence scoring; screened at 20 µM (by protocol)
# [10] = loss of swimming-algae plug formation – whole organism, Chlamydomonas reinhardtii, WT vs cilia-less mutant, absorbance, 96-well, primary screen (AID 463189); settings: Chlamydomonas reinhardtii gravitaxis, OD600 absorbance, 2 days; at 10 µM; stronger effect = higher value;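 note: 0% = wild type cc124 cells in DMSO and 100% = ciliumless bld1 mutant cells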
# [11] = blockers of RIG-like receptor reporter activation – cell-based, Sendai virus stimulus, luciferase, 10K MLSCN set, TLR/RLR signaling modifier project, primary screen (AID 602276;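 active = inhibition at or above 50% at 10 µM; inactive = inhibition below 50%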;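 note: firefly luciferase from ISG56 promoter only with Renilla not read in this screen; 0% = Sendai virus plus DMSO and 100% = medium plus DMSO without virus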); settings: HEK293 RL24 IRF3 luciferase reporter, at 10 µM, stronger effect = higher value
# [12] = TLR3 IRF3 reporter activation blockers – cell-based, poly I:C stimulus, luciferase, 10K MLSCN set, primary screen (AID 602277;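 active = inhibition of the reporter signal at or above 50%; inactive = inhibition below 50%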); settings: HEK293-TLR3 RL24 IRF3 luciferase reporter, at 10 µM, stronger effect = higher value
# [13] = measured here: cell density z-score
# [14] = measured here: nuclear c-Myc green intensity z-score
# [15] = measured here: nuclear pErk red intensity z-score, stronger effect = higher value
# Chain of Dual specificity protein phosphatase 6 (Homo sapiens) (Q16828 whole entry, looked up): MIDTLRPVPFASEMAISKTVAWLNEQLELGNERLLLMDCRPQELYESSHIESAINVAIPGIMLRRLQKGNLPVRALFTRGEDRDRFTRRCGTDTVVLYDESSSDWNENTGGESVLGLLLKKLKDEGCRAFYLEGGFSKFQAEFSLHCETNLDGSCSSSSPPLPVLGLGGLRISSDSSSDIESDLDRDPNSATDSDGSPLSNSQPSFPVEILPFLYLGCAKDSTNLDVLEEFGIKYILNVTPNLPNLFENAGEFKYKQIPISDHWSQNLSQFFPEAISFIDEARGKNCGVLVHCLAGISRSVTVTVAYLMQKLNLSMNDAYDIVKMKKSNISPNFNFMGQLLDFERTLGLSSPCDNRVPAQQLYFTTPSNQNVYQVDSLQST
# Chain of Voltage-gated potassium channel subunit beta-2 (Rattus norvegicus) (P62483 whole entry, looked up): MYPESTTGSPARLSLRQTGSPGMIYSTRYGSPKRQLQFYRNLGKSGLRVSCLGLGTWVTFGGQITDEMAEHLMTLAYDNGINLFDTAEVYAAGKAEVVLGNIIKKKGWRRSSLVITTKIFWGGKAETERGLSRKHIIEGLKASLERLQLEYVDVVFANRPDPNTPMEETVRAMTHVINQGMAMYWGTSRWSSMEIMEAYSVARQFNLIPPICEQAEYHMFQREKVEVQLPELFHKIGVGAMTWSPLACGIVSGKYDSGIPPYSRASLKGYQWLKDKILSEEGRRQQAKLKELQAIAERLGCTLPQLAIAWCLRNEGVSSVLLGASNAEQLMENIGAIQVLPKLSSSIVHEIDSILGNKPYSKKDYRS
# Chain of Alpha-2C adrenergic receptor (Homo sapiens) (P18825 whole entry, looked up): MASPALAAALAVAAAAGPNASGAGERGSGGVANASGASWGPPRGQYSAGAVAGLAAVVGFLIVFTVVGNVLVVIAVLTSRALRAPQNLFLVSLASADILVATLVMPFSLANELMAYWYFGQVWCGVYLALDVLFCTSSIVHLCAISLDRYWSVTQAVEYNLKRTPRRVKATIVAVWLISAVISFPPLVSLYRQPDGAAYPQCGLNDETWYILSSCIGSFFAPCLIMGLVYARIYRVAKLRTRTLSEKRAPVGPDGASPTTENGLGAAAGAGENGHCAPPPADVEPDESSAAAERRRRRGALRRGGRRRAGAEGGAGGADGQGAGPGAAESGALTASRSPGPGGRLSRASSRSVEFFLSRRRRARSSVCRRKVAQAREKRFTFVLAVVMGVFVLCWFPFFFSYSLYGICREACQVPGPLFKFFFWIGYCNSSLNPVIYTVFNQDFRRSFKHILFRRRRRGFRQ
SMILES,cell count [1],inhibition [1],inhibition of aggregation [2],nuclei count [2] [%],inhibition [3],nuclei count [3] [%],"z-score [4, 13]","z-score [4, 14]","z-score [4, 15]",inhibition [5],fluorescence slope [6],NADPH fluorescence slope [7],slope [8],outcome [9],inhibition [10],inhibition [11],inhibition [12]
COC1=CC(=O)CC(C)C12Oc1c(Cl)c(OC)cc(OC)c1C2=O (stereo not drawn),555,-5% (inactive),6.9% (inactive),105,-16.1% (inactive),122,-1.48,-1.27,1.79,-8.38% (inactive),-0.459 (inactive),-3.3e-05 (inactive),0.00463 (inactive),inactive,-7.52% (inactive),22.1% (inactive),38.6% (inactive)
C=CCSc1nnc2n(-c3ccccc3OC)c(=O)c3c4c(sc3n12)CCC4,578,-5.9% (inactive),15.1% (inactive),59.7,-27% (inactive),126,0.876,-0.888,-0.633,7.73% (inactive),-0.339 (inactive),-1.1e-06 (inactive),0.00538 (inactive),inactive,43.3% (inactive),1.81% (inactive),0.316% (inactive)
CNCCC=C1c2ccccc2CCc2ccccc21,525,0.8% (inactive),8% (inactive),77,-20.7% (inactive),117,-0.881,-0.123,2.59,-10.4% (inactive),-0.521 (inactive),-4.9e-05 (inactive),0.00426 (inactive),inactive,34% (inactive) and 30.7% (inactive),29.4% (inactive),43.5% (inactive)
O=C(CCNNC(=O)c1ccncc1)NCc1ccccc1,595,2.2% (inactive),-4.6% (inactive),104,-81.8% (inactive),117,-1.05,-0.737,0.12,8% (inactive),-0.485 (inactive),-7.6e-05 (inactive),0.00448 (inactive),inactive,4.6% (inactive) and 1.15% (inactive),-7.31% (inactive),21.4% (inactive)
O=C(C1=C(O)C(=O)N(c2ncccn2)C1c1cccc(Cl)c1)c1ccco1 (stereo not drawn),454,-2.1% (inactive),23.5% (inactive),97.7,-61.9% (inactive),138,0.991,-0.348,0.185,-4.7% (inactive),-0.349 (inactive),-2.5e-05 (inactive),0.00586 (inactive),inactive,3.84% (inactive),11% (inactive),1.21% (inactive)
OC[C@H]1O[C@@H](n2cnc3c(NC4CCCC4)ncnc32)[C@H](O)[C@@H]1O,528,-13.1% (inactive),-15.5% (inactive),110,-19.6% (inactive),126,1.27,-0.327,-0.893,11.3% (inactive),-0.459 (inactive),2.3e-05 (inactive),0.00611 (inactive),inactive,30.3% (inactive),-1.14% (inactive),12.9% (inactive)
CCN(CC)CCOC(=O)C(c1ccccc1)c1ccccc1,533,-8.8% (inactive),19.8% (inactive),104,-7.9% (inactive),122,-0.21,-0.778,-0.535,7.39% (inactive),-0.478 (inactive),-3.2e-05 (inactive),0.00418 (inactive),inactive,-5.27% (inactive),9.86% (inactive),40.1% (inactive)
Nc1ccc2cn[nH]c2c1,616,0.3% (inactive),9% (inactive),94.8,-58.4% (inactive),123,-0.59,0.481,-0.693,5.79% (inactive),-0.531 (inactive),-2.3e-05 (inactive),0.00412 (inactive),inactive,-10.8% (inactive),3.56% (inactive),33% (inactive)
COc1cccc(OC)c1C(=O)N1CCN(S(=O)(=O)c2ccc(C)cc2)CC1,565,-7.5% (inactive),12.9% (inactive),104,-232% (inactive),135,-0.228,-1.25,0.112,5.57% (inactive),-0.382 (inactive),1.3e-06 (inactive),0.0062 (inactive),inactive,-1.26% (inactive),5.77% (inactive),18% (inactive)
CCCC(=O)O[C@]1(C(=O)CCl)[C@@H](C)C[C@H]2[C@@H]3CCC4=CC(=O)C=C[C@]4(C)[C@@]3(F)C(=O)C[C@@]21C,614,-3.2% (inactive),-2.9% (inactive),63.4,-61.7% (inactive),120,0.0825,0.587,-0.866,19.2% (inactive),-0.535 (inactive),-7e-05 (inactive),0.00401 (inactive),inactive,47.7% (inactive),-12.4% (inactive),-5.01% (inactive)
COc1ccc(C(=O)Nc2cccnc2)cc1C(=O)Nc1cccnc1,654,4.4% (inactive),-4.7% (inactive),101,-4.7% (inactive),72.8,0.737,-0.175,-0.517,23.4% (inactive),-0.448 (inactive),-4.6e-05 (inactive),0.00454 (inactive),inactive,-3.27% (inactive),11.5% (inactive),36% (inactive)
C=CCn1c(N)c(C(=O)OC(C)(C)C)c2nc3ccccc3nc21,370,-11.7% (inactive),-9.4% (inactive),100,-104% (inactive),124,1.71,-2,-1.69,-2.59% (inactive),-0.257 (inactive),0.000211 (inactive),0.00615 (inactive),inactive,12.3% (inactive),12.2% (inactive),-1.21% (inactive)
Brc1cccc(-c2cnc3n2CCCCC3)c1,517,-12.1% (inactive),5.1% (inactive),76.5,-58.1% (inactive),139,0.246,-0.612,1.65,-8.95% (inactive),-0.446 (inactive),-0.000303 (inactive),0.00481 (inactive),inactive,59.2% (active),-2.77% (inactive),-38% (inactive)
COCCOC(=O)c1c(C)nc(SCC(=O)Nc2ccc(OC)cc2)c(C#N)c1-c1ccco1,386,-17.9% (inactive),-11.5% (inactive),76,-23.1% (inactive),90,-0.584,-0.072,-0.599,-6.59% (inactive),-0.422 (inactive),-2.9e-05 (inactive),0.00733 (inactive),inactive,-0.332% (inactive),16.9% (inactive),12.1% (inactive)
Cc1cccc(OCC(=O)N2CCC(N3CCCCCC3)CC2)c1,395,-7.8% (inactive),17.2% (inactive),97.5,-247% (inactive),128,1.59,1.35,-0.179,5.57% (inactive),-0.384 (inactive),-4.7e-05 (inactive),0.00464 (inactive),inactive,17.1% (inactive),-0.464% (inactive),3.84% (inactive)
C[C@]12CC[C@@H]3c4ccc(O)cc4C(=O)C[C@H]3[C@@H]1CC[C@@H]2O,575,-1.5% (inactive),12.4% (inactive),79.9,-48.8% (inactive),123,0.0524,0.457,1.93,10.2% (inactive),-0.47 (inactive),-7.3e-05 (inactive),0.00515 (inactive),inactive,-6.24% (inactive),-0.554% (inactive),18.4% (inactive)
CCN(CC)C(=O)CSC1=C(C#N)C(c2ccco2)C(C(=O)OCCOC)=C(C)N1 (stereo not drawn),393,-8.6% (inactive),15.4% (inactive),104,-184% (inactive),152,0.81,-0.0131,1.47,-3.98% (inactive),-0.378 (inactive),-3e-05 (inactive),0.00415 (inactive),inactive,14% (inactive),2.19% (inactive),16.7% (inactive)
COc1ccc2c(c1)c(CC(=O)OCC(=O)O)c(C)n2C(=O)c1ccc(Cl)cc1,609,-4% (inactive),-25.2% (inactive),89.1,-34.9% (inactive),111,-0.113,0.548,-0.549,17.3% (inactive),-0.451 (inactive),-3.8e-05 (inactive),0.00555 (inactive),inactive,14.4% (inactive),11.9% (inactive),36.9% (inactive)
CCN(CC)c1ccc(-c2nn3c(-c4cccnc4)nnc3s2)cc1,508,-7.3% (inactive),-31.1% (inactive),10,-247% (inactive),120,0.463,-0.276,0.497,-6.06% (inactive),-0.39 (inactive),-8.4e-05 (inactive),0.00633 (inactive),inactive,128% (active),49.1% (inactive),7.63% (inactive)

# — PubChem BioAssay
